Inconclusive results are not listed. Calls of active or inactive are those of the source. Rule for the calls, unless noted: active = hit-call score of the fitted dose curve at least 0.9, where 1 is the maximum; inconclusive = response in the unintended direction; inactive = score below 0.9.
Columns and labels:
[1] = target: mouse Estrogen Receptor alpha (Era), Esr1 (gene 13982) (UniProt P19785); experiment: NVS_NR_mERa: NovaScreen (NVS) Nuclear Receptor Binding Assay for mouse Estrogen Receptor alpha (Era) (AID 2283378);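 note: hit means loss of bound radioligand signal relative to DMSO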
mouse Estrogen Receptor alpha (Era), Esr1 (gene 13982), sequence (P19785 whole entry, looked up): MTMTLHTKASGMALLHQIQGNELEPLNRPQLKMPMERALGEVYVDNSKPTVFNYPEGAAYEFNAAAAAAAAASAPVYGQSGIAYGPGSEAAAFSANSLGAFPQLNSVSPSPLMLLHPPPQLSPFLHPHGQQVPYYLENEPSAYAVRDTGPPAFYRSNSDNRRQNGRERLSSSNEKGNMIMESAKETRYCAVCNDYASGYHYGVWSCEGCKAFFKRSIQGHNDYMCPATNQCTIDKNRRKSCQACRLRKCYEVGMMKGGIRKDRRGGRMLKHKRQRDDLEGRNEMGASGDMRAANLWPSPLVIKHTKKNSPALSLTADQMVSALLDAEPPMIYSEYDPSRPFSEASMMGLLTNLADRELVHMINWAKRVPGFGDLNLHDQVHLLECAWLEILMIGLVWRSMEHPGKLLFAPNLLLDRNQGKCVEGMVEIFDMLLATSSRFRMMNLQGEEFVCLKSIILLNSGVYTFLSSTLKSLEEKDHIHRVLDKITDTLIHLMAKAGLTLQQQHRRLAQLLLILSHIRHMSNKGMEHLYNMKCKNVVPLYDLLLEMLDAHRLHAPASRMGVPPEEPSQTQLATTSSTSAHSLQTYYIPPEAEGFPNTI
How it was run: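 Cell-free radioligand competitive displacement binding, read by filter-based scintillation counting 18 h after dosing. Primary screen run in duplicate at 25 uM, actives retested in concentration series; loss of signal versus DMSO.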

[2] = target: Estrogen receptor beta (Homo sapiens) (UniProt Q92731); experiment: OT_ER_ERbERb_1440: Odyssey Thera (OT) 24-hour HEK293T Protein-Complementation Assay for Estrogen Receptor-beta/-beta Homodimer (AID 2283380);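 note: fluorescence gain from ER beta LBD homodimer complementation read by laser scanning cytometry; scored as signal increase over DMSO baseline for both agonists and antagonists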
Estrogen receptor beta (Homo sapiens), sequence (Q92731 whole entry, looked up, the tested form may be a part): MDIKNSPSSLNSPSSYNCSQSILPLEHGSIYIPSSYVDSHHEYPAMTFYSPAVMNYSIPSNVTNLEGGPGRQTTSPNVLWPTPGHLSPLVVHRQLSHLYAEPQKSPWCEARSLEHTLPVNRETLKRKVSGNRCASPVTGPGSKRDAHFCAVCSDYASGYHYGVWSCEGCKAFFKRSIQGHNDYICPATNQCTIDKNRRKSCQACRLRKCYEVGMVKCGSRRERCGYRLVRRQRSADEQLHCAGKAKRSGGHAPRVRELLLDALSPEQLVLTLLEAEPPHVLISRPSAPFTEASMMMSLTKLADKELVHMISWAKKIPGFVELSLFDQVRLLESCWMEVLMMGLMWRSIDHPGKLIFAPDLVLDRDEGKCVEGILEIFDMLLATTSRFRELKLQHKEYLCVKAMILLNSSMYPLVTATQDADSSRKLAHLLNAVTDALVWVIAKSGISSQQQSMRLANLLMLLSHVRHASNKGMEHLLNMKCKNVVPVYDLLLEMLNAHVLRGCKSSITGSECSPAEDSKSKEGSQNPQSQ
How it was run: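 HEK293T cells stably expressing human ER-beta LBD (aa 310-547) PCA homodimer pair, dosed 24 h; formaldehyde-fixed, Draq5-stained. Readout: increase in nuclear (agonist) or nuclear plus cytoplasmic (antagonist) fluorescence intensity versus DMSO, gain-of-signal fitting.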

[3] = target: Estrogen receptor (Homo sapiens) (UniProt P03372); experiment: OT_ERa_GFPERaERE_0480: Odyssey Thera (OT) 8-hour HeLa Transcription Induction Assay for Estrogen Receptor (AID 2283381; active = hit-call score of the fitted dose curve at least 0.9, where 1 is the maximum; inactive = score below 0.9)
Estrogen receptor (Homo sapiens), sequence (P03372 whole entry, looked up): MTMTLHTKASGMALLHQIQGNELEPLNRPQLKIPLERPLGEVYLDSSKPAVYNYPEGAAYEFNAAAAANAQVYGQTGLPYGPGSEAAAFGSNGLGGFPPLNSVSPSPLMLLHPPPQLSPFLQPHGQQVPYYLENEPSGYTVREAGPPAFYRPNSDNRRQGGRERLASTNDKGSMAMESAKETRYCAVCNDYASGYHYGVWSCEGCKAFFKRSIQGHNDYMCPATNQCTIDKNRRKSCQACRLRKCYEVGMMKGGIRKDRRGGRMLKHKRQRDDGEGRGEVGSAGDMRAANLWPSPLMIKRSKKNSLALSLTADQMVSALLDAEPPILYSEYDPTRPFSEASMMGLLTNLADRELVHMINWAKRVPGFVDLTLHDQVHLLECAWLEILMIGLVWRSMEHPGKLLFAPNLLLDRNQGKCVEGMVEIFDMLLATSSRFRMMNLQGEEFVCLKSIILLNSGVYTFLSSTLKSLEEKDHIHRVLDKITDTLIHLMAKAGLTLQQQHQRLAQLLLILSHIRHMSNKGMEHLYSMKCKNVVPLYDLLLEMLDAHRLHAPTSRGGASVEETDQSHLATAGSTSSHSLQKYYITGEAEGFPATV
How it was run: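 Human cervical HeLa cells were treated for 8 hours, after which ERE-driven GFP induction was measured by fluorescence microscopy; increases over DMSO baseline defined activity.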

[4] = target: Estrogen receptor (Homo sapiens) (UniProt P03372); experiment: OT_ERa_GFPERaERE_0120: Odyssey Thera (OT) 2-hour HeLa Transcription Induction Assay for Estrogen Receptor (AID 2283382)
How it was run: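 Cells (human cervical HeLa) receive compound, incubate 2 hours, then are imaged for fluorescent reporter induction. Images are quantified by high content analysis, and activity is fitted as gain of signal against DMSO.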

[5] = target: Bile acid receptor (Homo sapiens) (UniProt Q96RI1); experiment: OT_FXR_FXRSRC1_0480: Odyssey Thera (OT) 8-hour HEK293T Protein-Complementation Assay for Farnesoid X receptor/SRC-1 Co-activator (AID 2283383)
Bile acid receptor (Homo sapiens), sequence (Q96RI1 whole entry, looked up, the tested form may be a part): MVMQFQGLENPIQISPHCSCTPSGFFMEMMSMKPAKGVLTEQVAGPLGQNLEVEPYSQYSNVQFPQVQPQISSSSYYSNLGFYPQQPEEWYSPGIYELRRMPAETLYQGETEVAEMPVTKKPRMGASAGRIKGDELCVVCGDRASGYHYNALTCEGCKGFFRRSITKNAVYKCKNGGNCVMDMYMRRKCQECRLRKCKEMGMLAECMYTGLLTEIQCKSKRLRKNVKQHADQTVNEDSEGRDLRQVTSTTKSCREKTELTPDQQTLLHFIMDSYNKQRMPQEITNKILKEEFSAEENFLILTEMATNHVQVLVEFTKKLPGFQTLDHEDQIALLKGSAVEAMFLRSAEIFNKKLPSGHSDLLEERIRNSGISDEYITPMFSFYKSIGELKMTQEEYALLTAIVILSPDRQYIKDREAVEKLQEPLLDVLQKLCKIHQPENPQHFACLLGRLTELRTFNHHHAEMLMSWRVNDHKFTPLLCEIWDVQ
How it was run: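 PCA, HEK293T, 8 h compound exposure; FXR–SRC-1 binding reconstitutes split reporter; fluorescence intensity; positive-direction fit vs DMSO.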

[6] = target: Bile acid receptor (Homo sapiens) (UniProt Q96RI1); experiment: OT_FXR_FXRSRC1_1440: Odyssey Thera (OT) 24-hour HEK293T Protein-Complementation Assay for Farnesoid X receptor/SRC-1 Co-activator (AID 2283384)
How it was run: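 Measures ligand-driven FXR–SRC-1 co-activator recruitment in HEK293T via fragment complementation, fluorescence intensity at 24 h. DMSO served as negative control and baseline for gain-of-signal fitting.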

[7] = target: Retinoic acid receptor RXR-alpha (Homo sapiens) (UniProt P19793); experiment: OT_NURR1_NURR1RXRa_0480: Odyssey Thera (OT) 8-hour HEK293T Protein Complementation Assay for Nurr1/retinoid X receptor (RXR) (AID 2283385)
Retinoic acid receptor RXR-alpha (Homo sapiens), sequence (P19793 whole entry, looked up, the tested form may be a part): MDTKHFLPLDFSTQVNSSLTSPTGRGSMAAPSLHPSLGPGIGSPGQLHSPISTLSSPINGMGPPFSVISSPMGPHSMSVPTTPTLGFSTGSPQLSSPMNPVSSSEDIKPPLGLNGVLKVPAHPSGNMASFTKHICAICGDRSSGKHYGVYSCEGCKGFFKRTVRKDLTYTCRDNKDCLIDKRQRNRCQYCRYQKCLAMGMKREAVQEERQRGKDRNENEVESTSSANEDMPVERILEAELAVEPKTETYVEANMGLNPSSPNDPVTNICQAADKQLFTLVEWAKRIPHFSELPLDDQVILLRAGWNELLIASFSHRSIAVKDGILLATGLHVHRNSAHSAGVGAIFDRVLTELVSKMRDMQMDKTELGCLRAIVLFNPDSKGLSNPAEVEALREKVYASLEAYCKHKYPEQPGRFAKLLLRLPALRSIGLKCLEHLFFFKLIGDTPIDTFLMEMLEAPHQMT
How it was run: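 Interaction of bait and prey reconstitutes a functional reporter, whose fluorescence was measured in HEK293T cells dosed with compound for 8 hours. Signal gain relative to DMSO defined the single endpoint.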

[8] = target: Peroxisome proliferator-activated receptor gamma (Homo sapiens) (UniProt P37231); experiment: OT_PPARg_PPARgSRC1_1440: Odyssey Thera (OT) 24-hour Protein-Complementation Assay for Peroxisome Proliferator-activated Receptor Gamma/ SRC-1 Co-activator (AID 2283388)
Peroxisome proliferator-activated receptor gamma (Homo sapiens), sequence (P37231 whole entry, looked up, the tested form may be a part): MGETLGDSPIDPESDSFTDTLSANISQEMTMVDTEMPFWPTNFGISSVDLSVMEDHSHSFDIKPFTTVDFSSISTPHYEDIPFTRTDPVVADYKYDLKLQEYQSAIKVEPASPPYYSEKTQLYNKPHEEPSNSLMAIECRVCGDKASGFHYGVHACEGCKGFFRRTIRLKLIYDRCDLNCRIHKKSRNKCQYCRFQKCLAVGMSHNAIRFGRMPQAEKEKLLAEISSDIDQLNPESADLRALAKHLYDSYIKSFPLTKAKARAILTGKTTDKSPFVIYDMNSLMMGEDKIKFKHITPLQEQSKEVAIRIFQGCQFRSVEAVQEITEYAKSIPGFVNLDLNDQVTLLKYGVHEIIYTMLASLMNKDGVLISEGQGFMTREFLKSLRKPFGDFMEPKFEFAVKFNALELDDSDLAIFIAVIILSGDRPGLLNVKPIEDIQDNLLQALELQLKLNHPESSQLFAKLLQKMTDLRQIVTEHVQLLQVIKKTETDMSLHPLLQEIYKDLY
How it was run: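 HEK293T transiently transfected with PPARg/SRC-1 split-Venus YFP fusions 48 h before dosing, then treated 24 h at 37C. Fixed cells imaged; nuclear/cytoplasmic 488 nm fluorescence ratio, gain of signal versus DMSO.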

[9] = target: human Norepinephrine Transporter (NET), SLC6A2 (gene 6530) (UniProt P23975); experiment: NVS_TR_hNET: NovaScreen (NVS) Transporter Assay for human Norepinephrine Transporter (NET) (AID 2283377);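 note: cell-free membrane protein extracted from CHO cells expressing human NET; displacement of radioligand from human NET seen as loss of scintillation signal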
human Norepinephrine Transporter (NET), SLC6A2 (gene 6530), sequence (P23975 whole entry, looked up): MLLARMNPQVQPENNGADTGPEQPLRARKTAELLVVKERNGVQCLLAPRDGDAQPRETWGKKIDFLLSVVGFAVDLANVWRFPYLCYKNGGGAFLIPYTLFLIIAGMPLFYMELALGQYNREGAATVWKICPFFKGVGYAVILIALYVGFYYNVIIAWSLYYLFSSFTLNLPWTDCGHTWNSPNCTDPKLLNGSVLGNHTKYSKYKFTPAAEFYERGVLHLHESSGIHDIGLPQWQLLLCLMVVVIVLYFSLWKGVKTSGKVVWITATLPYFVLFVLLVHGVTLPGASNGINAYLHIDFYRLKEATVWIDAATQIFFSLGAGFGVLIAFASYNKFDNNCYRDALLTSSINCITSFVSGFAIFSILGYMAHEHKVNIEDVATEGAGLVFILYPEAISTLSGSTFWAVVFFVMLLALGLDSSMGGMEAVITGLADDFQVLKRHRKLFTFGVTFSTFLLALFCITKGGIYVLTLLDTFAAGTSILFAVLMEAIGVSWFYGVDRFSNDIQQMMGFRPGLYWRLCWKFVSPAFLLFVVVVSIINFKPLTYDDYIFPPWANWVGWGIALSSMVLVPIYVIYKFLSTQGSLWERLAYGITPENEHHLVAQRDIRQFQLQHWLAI
How it was run: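 In this cell-free binding screen, chemicals at 25 uM (duplicate) compete with a radioligand for CHO-derived human NET over 1 hour, with filter-based radiodetection.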

[10] = CEETOX_H295R_11DCORT: CeeTox H295R High-throughput Steroidogenesis Assay for 11-Deoxycortisol (11DCORT) (AID 2283432; active = hit-call score of the fitted dose curve at least 0.9, where 1 is the maximum; inactive = score below 0.9;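 for AC50: human adrenal H295R cells prestimulated with 10 µM forskolin for 48 h; 11-deoxycortisol secreted into the medium measured by LC-MS/MS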); details: actives raise or lower the signal
How it was run: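 Steroidogenesis in human H295R cells: 48 h chemical exposure after forskolin priming, 11-deoxycortisol measured by LC-MS/MS.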

[11] = CEETOX_H295R_OHPREG: CeeTox H295R High-throughput Steroidogenesis Assay for OH-Pregnenolone (OHPREG) (AID 2283434; active = hit-call score of the fitted dose curve at least 0.9, where 1 is the maximum; inactive = score below 0.9); details: actives raise or lower the signal
How it was run: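 Readout: HPLC-MS/MS of 17alpha-hydroxypregnenolone in medium after 48 h chemical exposure of H295R cells pretreated with forskolin. Values fitted bidirectionally relative to DMSO; chemicals reducing viability to 20–70% were retested after 10-fold dilution.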

[12] = CEETOX_H295R_OHPROG: CeeTox H295R High-throughput Steroidogenesis Assay for OH-Progesterone (OHPROG) (AID 2283435; active = hit-call score of the fitted dose curve at least 0.9, where 1 is the maximum; inactive = score below 0.9;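 for AC50: human adrenal H295R cells primed 48 h with 10 µM forskolin; 17alpha-hydroxyprogesterone secreted into medium measured by HPLC-MS/MS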); details: actives raise or lower the signal
How it was run: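 Steps: seed H295R cells and adhere overnight; stimulate with 10 uM forskolin for 48 h; replace with chemical-containing medium (0.1% DMSO) for 48 h; extract medium with MTBE; quantify 17alpha-hydroxyprogesterone by reverse-phase C18 HPLC-MS/MS against a 7-point curve.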

[13] = CEETOX_H295R_ANDR: CeeTox H295R High-throughput Steroidogenesis Assay for Androstenedione (ANDR) (AID 2283436; active = hit-call score of the fitted dose curve at least 0.9, where 1 is the maximum; inactive = score below 0.9;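 note: human H295R adrenal cells exposed for 48 h with androstenedione measured in medium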); details: actives raise or lower the signal
How it was run: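 Steroidogenesis in H295R adrenal cells after 48 h dosing; androstenedione quantified by LC-MS/MS, with DMSO as negative control and baseline for bidirectional curve fitting.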

[14] = CEETOX_H295R_CORTIC: CeeTox H295R High-throughput Steroidogenesis Assay for Corticosterone (CORTIC) (AID 2283437; active = hit-call score of the fitted dose curve at least 0.9, where 1 is the maximum; inactive = score below 0.9;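 note: corticosterone secreted into medium quantified by mass spectrometry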;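 for AC50: human H295R adrenal cells prestimulated with forskolin before chemical exposure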); details: actives raise or lower the signal
How it was run: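 Steps: seed H295R, adhere overnight; 10 uM forskolin 48 h; replace with chemical (0.1% DMSO) 48 h; extract medium with MTBE; quantify corticosterone by HPLC-MS/MS; score bidirectionally vs DMSO.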

[15] = CEETOX_H295R_CORTISOL: CeeTox H295R High-throughput Steroidogenesis Assay for Cortisol (AID 2283438; active = hit-call score of the fitted dose curve at least 0.9, where 1 is the maximum; inactive = score below 0.9;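 note: cortisol secreted into medium quantified by LC-MS/MS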); details: actives raise or lower the signal
How it was run: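 Cortisol synthesis by H295R cells is measured 48 h after chemical dosing, following a 48 h stimulation with 10 uM forskolin. Hormone is extracted and quantified by HPLC-MS/MS, and activity is fitted bidirectionally against the DMSO control.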

[16] = CEETOX_H295R_DOC: CeeTox H295R High-throughput Steroidogenesis Assay for DOC (AID 2283439; active = hit-call score of the fitted dose curve at least 0.9, where 1 is the maximum; inactive = score below 0.9); details: actives raise or lower the signal
How it was run: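 Steps: seed H295R, adhere overnight; 10 uM forskolin 48 h; replace with chemical medium (0.1% DMSO) 48 h; collect medium, MTBE extraction, HPLC-MS/MS for DOC. Viability then checked by MTT; cytotoxic chemicals diluted until viability ≥70%.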

[17] = CEETOX_H295R_ESTRADIOL: CeeTox H295R High-throughput Steroidogenesis Assay for Estradiol (AID 2283440; active = hit-call score of the fitted dose curve at least 0.9, where 1 is the maximum; inactive = score below 0.9;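 note: estradiol secreted into medium quantified by LC-MS/MS after dansyl derivatisation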); details: actives raise or lower the signal
How it was run: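 H295R cells pre-stimulated 48 h with 10 uM forskolin, then exposed 48 h to chemical in 0.1% DMSO. Medium estradiol quantified by MTBE extraction, dansyl derivatisation and HPLC-MS/MS; bidirectional fit versus DMSO; MTT viability required >/=70%.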

[18] = target: Agonist Androgen Response Element (ARE), AR (gene 367) (UniProt P10275); experiment: OT_AR_ARELUC_AG_1440: Odyssey Thera (OT) 24-hour CHO-K1 Luciferase Assay for Agonist Androgen Response Element (ARE) (AID 2283379)
Agonist Androgen Response Element (ARE), AR (gene 367), sequence (P10275 whole entry, looked up): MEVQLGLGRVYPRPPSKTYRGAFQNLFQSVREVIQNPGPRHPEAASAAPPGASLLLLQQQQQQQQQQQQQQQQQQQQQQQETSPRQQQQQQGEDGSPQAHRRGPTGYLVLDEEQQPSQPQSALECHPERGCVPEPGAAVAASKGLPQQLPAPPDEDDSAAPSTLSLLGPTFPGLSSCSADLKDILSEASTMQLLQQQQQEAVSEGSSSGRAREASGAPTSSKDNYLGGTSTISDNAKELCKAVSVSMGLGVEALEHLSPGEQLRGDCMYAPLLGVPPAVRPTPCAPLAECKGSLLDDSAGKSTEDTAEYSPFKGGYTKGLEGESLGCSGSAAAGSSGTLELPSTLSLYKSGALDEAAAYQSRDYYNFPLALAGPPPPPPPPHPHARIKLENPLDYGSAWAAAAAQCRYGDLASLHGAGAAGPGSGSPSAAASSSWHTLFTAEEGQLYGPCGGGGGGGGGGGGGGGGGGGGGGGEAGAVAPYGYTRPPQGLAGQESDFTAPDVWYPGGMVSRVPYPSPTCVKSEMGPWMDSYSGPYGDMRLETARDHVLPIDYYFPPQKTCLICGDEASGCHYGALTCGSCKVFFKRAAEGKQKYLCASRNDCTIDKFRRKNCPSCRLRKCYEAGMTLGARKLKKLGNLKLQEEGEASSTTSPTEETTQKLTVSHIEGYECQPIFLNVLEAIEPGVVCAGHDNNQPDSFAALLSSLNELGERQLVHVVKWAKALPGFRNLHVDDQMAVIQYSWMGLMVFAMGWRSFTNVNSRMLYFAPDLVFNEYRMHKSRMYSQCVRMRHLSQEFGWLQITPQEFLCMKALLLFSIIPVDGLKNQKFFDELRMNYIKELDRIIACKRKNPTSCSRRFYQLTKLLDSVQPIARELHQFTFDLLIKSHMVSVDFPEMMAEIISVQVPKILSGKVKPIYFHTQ
How it was run: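 Luminescence increase above DMSO, read after a 24 h compound treatment of CHO-K1 cells expressing an androgen response element luciferase reporter, gives the single primary endpoint; concentration-response fitting used the positive direction.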

[19] = target: Retinoic acid receptor RXR-alpha (Homo sapiens) (UniProt P19793); experiment: OT_NURR1_NURR1RXRa_1440: Odyssey Thera (OT) 24-hour HEK293T Protein Complementation Assay for Nurr1/retinoid X receptor (RXR) (AID 2283386)
How it was run: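 Steps: fragment-tagged Nurr1 and RXRα expressed in HEK293T; compounds added; after 24 h, complemented reporter quantified by fluorescence intensity; signal increase over DMSO fitted as the single endpoint.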

[20] = target: rat Serotonin Transporter (SERT), Slc6a4 (gene 25553) (UniProt P31652); experiment: NVS_TR_rSERT: NovaScreen (NVS) Transporter Assay for rat Serotonin Transporter (SERT) (AID 2283375)
How it was run: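 Rat forebrain membranes; radioligand displacement at SERT read by filter-based scintillation counting, 1 h after dosing. Screened in duplicate at 25 uM, actives then run in concentration series; loss of signal versus DMSO baseline.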

Measured: AC50

CCCCCCCC/C=C\CCCCCCCC(=O)N(C)CC(=O)O
inactive: [1] | [2] | [3] | [4] | [6] | [7] | [8]
active: [5] 72.6 µM

Cc1cc(O)c(C(C)(C)C)cc1C(C)(C)C
active: [9] 16.5 µM
inactive: [10] | [11] | [12] | [13] | [14] | [15] | [16] | [17]

CCN(CC)c1ccc(C=O)c(O)c1
active: [9] 25 µM

CCC(Cc1c(I)cc(I)c(N)c1I)C(=O)O (configuration not stated)
inactive: [1] | [3] | [4] | [5] | [6] | [7] | [8]

COCCOCCC[Si](C)(O[Si](C)(C)C)O[Si](C)(C)C
active: [2] 53.3 µM | [5] 50 µM | [7] 33.2 µM | [19] 90.4 µM
inactive: [1] | [18] | [3] | [4] | [6] | [8]

CCN=c1cc2oc3cc(NCC)c(C)cc3c(-c3ccccc3C(=O)OCC)c-2cc1C
inactive: [18] | [3] | [4] | [6]
active: [1] 25 µM | [2] 76.4 µM | [5] 1.36 µM | [7] 0.603 µM | [19] 0.769 µM | [8] 4.08 µM

C[C@]12CC[C@H]3C(=CCc4cc(O)ccc43)[C@@H]1CCC2=O
active: [20] 15.6 µM | [18] 0.284 µM | [5] 9.93 µM | [10] 17.8 µM | [11] 3.5 µM | [12] 2.87 µM | [13] 8.03 µM | [15] 13.7 µM | [16] 0.811 µM
inactive: [6] | [7] | [8] | [14]

CCN(CC)c1ccc(C=O)cc1
inactive: [10] | [11] | [12] | [13] | [14] | [15] | [17]
active: [20] 15.8 µM | [16] 59.2 µM

CSc1ccc(O)cc1C
inactive: [20] | [10] | [11] | [12] | [15] | [16]
active: [9] 36.4 µM | [13] 78 µM | [14] 37.6 µM | [17] 28.2 µM

CCCCCCCCCCCCC[N+](C)(C)Cc1ccccc1
active: [1] 8.86 µM | [4] 18.1 µM | [10] 0.287 µM | [11] 0.59 µM | [12] 0.509 µM | [13] 0.307 µM | [16] 0.337 µM
inactive: [18] | [2] | [3] | [8] | [14] | [15] | [17]

O=C1C=CC(=O)N1c1ccccc1
inactive: [1] | [18] | [2] | [3] | [4] | [8] | [10] | [11] | [12] | [13] | [14] | [15] | [16] | [17]

CCCCCCCC/C=C\CCCCCCCC(=O)OCC(O)CO (configuration not stated)
active: [5] 70.9 µM | [7] 71.1 µM | [19] 90.1 µM
inactive: [18] | [2] | [3] | [4] | [8]

c1ccc(C[P+](c2ccccc2)(c2ccccc2)c2ccccc2)cc1
active: [20] 3.33 µM

OCC1CCCO1 (configuration not stated)
inactive: [18] | [2] | [3] | [4] | [5] | [8]

O=C(c1ccccc1)c1ccc(O)cc1O
inactive: [5] | [6] | [7] | [8]
active: [1] 1.22 µM | [3] 8.62 µM | [4] 6.29 µM

CC(C)(C)c1cc(CCC(=O)OCC(COC(=O)CCc2cc(C(C)(C)C)c(O)c(C(C)(C)C)c2)(COC(=O)CCc2cc(C(C)(C)C)c(O)c(C(C)(C)C)c2)COC(=O)CCc2cc(C(C)(C)C)c(O)c(C(C)(C)C)c2)cc(C(C)(C)C)c1O
inactive: [1] | [2] | [3] | [4] | [5] | [6] | [7] | [19] | [8]

CCN(CC)c1ccc(N=Nc2ccccc2)cc1
active: [20] 3.36 µM | [10] 10 µM
inactive: [11] | [12] | [13] | [14] | [15] | [16] | [17]

CCCCCCCCn1sc(Cl)c(Cl)c1=O
active: [1] 25 µM
inactive: [3] | [4] | [7] | [19]

F[Si-2](F)(F)(F)(F)F
inactive: [18] | [2] | [3] | [4] | [5] | [19] | [8]

CCCCCCCCCCCCCC[P+](CCCC)(CCCC)CCCC
active: [3] 10.4 µM | [4] 12.2 µM
inactive: [1] | [18] | [2] | [8]

Cc1ccc(O)c(-n2nc3ccccc3n2)c1
active: [1] 6.65 µM | [5] 50 µM
inactive: [2] | [3] | [4] | [6] | [7] | [19] | [8]
